# Of roughly 21,000 targets only a part is listed; those with the largest changes were picked by preference.
# Compound: Cc1cc(ccc1-c1ccccc1)C(=O)N1CCCN(CC1)C(=O)CCl [compound 10]
# Test: probe-labelled cysteine peptide fold change vs DMSO (competition) (log2 fold change); higher = less target engagement (more negative = stronger competition)
# Conditions: 10 µM; THP-1; incubation time: 4 h
# 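Note: competitive profiling in live THP-1 cells: cysteine peptides tagged with an iodoacetamide desthiobiotin (IA-DTB) probe, intensity after compound treatment relative to DMSO-treated cells.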
# Chain of UniProt P16885 (P16885 whole entry, looked up): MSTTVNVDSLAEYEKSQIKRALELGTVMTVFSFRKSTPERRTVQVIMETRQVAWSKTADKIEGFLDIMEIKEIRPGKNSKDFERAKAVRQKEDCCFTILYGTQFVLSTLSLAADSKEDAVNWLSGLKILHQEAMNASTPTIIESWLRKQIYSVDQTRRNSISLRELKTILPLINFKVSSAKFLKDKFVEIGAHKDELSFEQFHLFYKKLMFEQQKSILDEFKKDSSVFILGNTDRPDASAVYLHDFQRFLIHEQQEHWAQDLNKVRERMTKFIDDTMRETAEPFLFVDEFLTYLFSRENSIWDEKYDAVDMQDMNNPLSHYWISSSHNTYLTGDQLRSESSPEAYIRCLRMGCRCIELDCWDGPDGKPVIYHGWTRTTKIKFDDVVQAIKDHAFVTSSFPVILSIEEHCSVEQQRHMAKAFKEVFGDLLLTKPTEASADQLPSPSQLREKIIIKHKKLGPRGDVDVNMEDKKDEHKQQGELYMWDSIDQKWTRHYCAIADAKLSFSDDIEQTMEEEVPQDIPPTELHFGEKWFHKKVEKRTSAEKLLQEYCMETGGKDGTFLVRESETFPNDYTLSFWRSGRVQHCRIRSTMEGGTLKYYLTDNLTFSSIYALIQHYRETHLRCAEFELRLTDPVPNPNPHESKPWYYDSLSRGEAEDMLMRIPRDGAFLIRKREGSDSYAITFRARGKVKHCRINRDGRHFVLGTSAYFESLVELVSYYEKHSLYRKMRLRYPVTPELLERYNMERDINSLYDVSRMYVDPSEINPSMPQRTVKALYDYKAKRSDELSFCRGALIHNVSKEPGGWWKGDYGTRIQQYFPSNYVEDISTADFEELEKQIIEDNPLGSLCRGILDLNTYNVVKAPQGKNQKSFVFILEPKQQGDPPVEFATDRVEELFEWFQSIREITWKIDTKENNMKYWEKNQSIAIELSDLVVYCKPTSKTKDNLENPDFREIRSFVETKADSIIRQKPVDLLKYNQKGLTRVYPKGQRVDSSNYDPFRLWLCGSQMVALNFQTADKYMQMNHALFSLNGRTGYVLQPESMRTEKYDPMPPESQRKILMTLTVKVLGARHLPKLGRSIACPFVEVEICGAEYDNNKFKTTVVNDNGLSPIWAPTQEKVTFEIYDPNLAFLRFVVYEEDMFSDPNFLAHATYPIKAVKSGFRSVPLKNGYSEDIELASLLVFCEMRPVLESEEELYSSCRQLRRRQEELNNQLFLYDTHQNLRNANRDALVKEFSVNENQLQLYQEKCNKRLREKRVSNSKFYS
# Chain of UniProt P30101 (P30101 whole entry, looked up): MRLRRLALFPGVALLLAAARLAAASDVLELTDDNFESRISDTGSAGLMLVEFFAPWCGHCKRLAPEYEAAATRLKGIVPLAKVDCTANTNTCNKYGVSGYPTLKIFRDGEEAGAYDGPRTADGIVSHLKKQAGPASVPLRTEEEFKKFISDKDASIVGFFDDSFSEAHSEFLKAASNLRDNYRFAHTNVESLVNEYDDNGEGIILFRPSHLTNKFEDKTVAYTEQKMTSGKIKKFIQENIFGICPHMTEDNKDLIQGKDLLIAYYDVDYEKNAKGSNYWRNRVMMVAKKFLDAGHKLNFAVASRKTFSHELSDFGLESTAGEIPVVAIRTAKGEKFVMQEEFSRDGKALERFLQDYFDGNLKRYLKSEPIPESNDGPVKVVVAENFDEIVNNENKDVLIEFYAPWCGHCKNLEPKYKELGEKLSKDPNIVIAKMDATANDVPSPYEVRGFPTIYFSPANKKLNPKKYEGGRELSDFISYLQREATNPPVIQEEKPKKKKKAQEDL
# Chain of UniProt Q8IYS1 (Q8IYS1 whole entry, looked up): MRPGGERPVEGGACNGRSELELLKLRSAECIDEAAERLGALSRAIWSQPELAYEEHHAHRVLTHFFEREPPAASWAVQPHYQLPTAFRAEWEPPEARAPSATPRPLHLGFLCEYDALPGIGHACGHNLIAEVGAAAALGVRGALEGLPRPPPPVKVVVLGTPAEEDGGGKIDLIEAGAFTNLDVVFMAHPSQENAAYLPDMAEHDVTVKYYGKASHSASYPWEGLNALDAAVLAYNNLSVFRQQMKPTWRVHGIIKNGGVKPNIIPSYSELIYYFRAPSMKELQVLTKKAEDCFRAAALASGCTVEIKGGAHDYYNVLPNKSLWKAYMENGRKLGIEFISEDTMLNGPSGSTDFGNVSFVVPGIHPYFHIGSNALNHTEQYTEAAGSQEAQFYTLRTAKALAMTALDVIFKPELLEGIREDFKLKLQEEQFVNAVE
# Chain of UniProt O00743 (O00743 whole entry, looked up): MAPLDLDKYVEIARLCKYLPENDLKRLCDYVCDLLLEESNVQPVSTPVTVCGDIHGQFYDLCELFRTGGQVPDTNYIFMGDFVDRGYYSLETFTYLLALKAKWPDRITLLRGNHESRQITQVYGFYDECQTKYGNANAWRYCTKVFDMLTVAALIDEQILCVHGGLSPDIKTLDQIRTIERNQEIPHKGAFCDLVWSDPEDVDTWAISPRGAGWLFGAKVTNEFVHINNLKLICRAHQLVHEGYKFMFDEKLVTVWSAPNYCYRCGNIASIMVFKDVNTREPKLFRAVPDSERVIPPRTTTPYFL
# Chain of UniProt Q99575 (Q99575 whole entry, looked up): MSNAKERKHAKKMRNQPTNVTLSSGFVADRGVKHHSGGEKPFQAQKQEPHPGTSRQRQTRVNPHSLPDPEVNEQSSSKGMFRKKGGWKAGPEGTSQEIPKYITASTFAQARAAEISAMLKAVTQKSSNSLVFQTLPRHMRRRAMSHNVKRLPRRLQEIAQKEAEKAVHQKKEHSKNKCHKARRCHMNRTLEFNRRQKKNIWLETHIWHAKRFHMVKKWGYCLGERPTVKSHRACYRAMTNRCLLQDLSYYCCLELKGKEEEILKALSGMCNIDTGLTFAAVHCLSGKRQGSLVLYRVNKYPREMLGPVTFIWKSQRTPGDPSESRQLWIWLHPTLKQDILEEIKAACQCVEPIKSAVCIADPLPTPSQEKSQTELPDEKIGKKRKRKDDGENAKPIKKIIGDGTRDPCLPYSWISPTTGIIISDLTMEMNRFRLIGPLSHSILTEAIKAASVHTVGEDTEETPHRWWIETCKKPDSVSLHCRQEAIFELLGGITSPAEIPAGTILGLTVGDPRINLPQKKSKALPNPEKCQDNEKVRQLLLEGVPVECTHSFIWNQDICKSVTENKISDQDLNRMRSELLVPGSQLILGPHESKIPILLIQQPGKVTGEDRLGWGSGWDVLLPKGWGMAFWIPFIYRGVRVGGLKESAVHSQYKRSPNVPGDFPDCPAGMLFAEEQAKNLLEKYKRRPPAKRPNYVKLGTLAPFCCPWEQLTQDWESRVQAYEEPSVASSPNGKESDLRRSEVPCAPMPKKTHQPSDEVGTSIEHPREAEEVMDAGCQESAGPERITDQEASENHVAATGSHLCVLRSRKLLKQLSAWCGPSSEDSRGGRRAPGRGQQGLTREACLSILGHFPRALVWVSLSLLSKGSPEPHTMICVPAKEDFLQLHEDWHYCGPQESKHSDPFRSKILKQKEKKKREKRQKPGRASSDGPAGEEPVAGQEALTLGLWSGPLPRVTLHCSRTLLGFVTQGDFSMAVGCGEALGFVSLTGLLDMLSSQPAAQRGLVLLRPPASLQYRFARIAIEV
# Chain of UniProt O14917 (O14917 whole entry, looked up): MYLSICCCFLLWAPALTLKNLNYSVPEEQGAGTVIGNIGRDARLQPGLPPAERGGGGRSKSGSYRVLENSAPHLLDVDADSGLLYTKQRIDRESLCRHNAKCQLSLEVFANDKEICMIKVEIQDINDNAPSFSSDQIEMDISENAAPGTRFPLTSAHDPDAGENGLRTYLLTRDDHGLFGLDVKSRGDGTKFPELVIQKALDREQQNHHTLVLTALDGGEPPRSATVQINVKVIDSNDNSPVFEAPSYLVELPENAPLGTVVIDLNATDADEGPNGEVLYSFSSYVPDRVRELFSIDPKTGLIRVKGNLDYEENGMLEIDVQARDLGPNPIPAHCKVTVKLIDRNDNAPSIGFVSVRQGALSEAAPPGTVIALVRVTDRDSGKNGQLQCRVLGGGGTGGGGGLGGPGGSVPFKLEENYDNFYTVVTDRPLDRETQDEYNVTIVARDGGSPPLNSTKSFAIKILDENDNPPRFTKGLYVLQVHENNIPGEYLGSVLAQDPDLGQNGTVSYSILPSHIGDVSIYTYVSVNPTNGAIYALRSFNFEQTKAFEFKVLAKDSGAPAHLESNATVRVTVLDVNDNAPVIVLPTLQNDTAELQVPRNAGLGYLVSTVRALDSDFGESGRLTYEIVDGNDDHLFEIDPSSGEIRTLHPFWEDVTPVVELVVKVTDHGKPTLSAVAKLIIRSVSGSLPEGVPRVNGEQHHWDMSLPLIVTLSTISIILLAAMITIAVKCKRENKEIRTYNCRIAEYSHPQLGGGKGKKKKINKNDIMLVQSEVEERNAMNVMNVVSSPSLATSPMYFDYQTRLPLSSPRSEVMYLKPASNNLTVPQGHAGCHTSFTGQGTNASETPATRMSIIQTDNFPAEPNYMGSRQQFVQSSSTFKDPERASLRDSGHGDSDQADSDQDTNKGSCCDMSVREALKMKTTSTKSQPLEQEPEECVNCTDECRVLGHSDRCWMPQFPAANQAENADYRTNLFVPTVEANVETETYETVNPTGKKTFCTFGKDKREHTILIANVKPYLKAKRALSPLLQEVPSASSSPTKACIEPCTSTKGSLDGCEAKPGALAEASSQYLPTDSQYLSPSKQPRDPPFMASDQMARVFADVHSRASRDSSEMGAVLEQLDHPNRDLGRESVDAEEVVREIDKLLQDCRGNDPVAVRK
# Chain of UniProt Q15365 (Q15365 whole entry, looked up): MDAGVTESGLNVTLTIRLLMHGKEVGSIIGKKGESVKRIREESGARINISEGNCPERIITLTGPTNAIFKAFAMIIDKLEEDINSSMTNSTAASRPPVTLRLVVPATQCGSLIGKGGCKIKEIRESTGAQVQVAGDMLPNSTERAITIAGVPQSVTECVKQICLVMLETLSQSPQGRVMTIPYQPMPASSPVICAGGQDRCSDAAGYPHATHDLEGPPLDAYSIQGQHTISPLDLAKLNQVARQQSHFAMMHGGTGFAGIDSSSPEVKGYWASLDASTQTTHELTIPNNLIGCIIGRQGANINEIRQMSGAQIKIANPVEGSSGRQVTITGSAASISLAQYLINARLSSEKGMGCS
row,Target,probe-labelled cysteine peptide fold change
1,PPP6C_O00743_129_QITQVYGFYDECQTK (UniProt O00743),0.0334
2,PPP5D1_E7EU14_47_YQECNK<|>PPP5C_P53041_139_YQECNK (UniProt P53041+E7EU14),0.0409
3,POP1_Q99575_745_RSEVPCAPMPK (UniProt Q99575),-0.238
4,PDIA3_P30101_85+92_VDCTANTNTCNK (UniProt P30101),-0.107
5,PLCG2_P16885_791_SDELSFCR (UniProt P16885),-0.0321
6,POLR2A_P24928_451_HMCDGDIVIFNR (UniProt P24928),-0.0734
7,POFUT1_Q9H488_249_NACAMLK (UniProt Q9H488),-0.308
8,PML_P29590_140+143_ESADFWCFECEQLLCAK (UniProt P29590),0.0944
9,PDIA4_P13667_555_DVLIEFYAPWCGHCK<|>PDIA3_P30101_406_DVLIEFYAPWCGHCK (UniProt P30101+P13667),-0.287
10,PCDH17_O14917_335_DLGPNPIPAHCK (UniProt O14917),-0.0867
11,PECAM1_P16284_109_CTVIVNNK (UniProt P16284),0.0288
12,PATZ1_Q9HBE1_610_KYPCPECGSFFR (UniProt Q9HBE1),0.149
13,PM20D2_Q8IYS1_14_MRPGGERPVEGGACNGR (UniProt Q8IYS1),-0.16
14,PITPNB_P48739_13_VVLPCSVQEYQVGQLYSVAEASK (UniProt P48739),-0.0113
15,PCBP1_Q15365_158_AITIAGVPQSVTECVK (UniProt Q15365),0.332
